For 38 compounds, growth inhibition results are on record in the supplement of paper PMC9897528.

The structures appear in SMILES notation.
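Note: conidia screened in RPMI 1640 medium under 5% CO2, growth read by spectrophotometer, medium with 0.5% DMSO serving as the untreated reference.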

For this assay, the system named is Scedosporium aurantiacum CBS 136046. Description: growth inhibition relative to DMSO control (OD600); higher = more antifungal activity, active = 80 or more; extreme values may be limits of the assay. As to conditions: 5 µM; 72 h; 37 °C.
On to `Clc1cc2nc(C3CCNCC3)n(Cc3ccc(CNCCc4c[nH]cn4)cc3)c2cc1Cl`, for which the growth inhibition is 16.1% (inactive).

Regarding `Cc1c(F)cccc1NC(=O)Nc1ccc(Cl)c(S(=O)(=O)[C@H]2CCCNC2)c1O`, the growth inhibition is 4.56% (inactive).

As for `Clc1cc(Cl)c2c(c1)CCc1ccccc1C2n1ccnc1` (stereo not drawn), the growth inhibition was 80.2% (active).

With `CC(C)N(c1cc(-c2ccccc2)sc1C(=O)O)C(=O)[C@H]1CC[C@H](C)CC1`, the growth inhibition was 16.1% (inactive).

Take `C[C@@H](NC(=O)c1cccc(-c2cnc(-c3cc4ccccc4cn3)[nH]2)c1)c1ccc(F)cc1`: the growth inhibition was 18.9% (inactive).

Regarding `CC(C)Nc1nc2cc(Cl)c(Cl)cc2n1[C@H]1O[C@@H](CO)[C@H](O)[C@@H]1O`, the growth inhibition is 8.22% (inactive).

Take `Cc1ccc(NC(=O)c2cc(Cl)ccc2O)cc1`: the growth inhibition is 4.62% (inactive).

With `O=C(O)c1cc(-c2ccccc2)nc2ccccc12`, the growth inhibition is 12.6% (inactive).

In the case of `c1cc(CN2CCCNCCNCCCNCC2)ccc1CN1CCCNCCNCCCNCC1`, the growth inhibition is 6.54% (inactive).

For the compound `CCC(CC)[C@H](NC(C)=O)[C@@H]1[C@H](O)[C@@H](C(=O)O)C[C@H]1NC(=N)N`, the growth inhibition is 14.3% (inactive).

As to `C[C@@H]1O[C@@H]1P(=O)(O)O`, the growth inhibition is 3.95% (inactive).

With `C[C@H](Cn1cnc2c(N)ncnc21)OCP(=O)(O)O`, the growth inhibition was 13.7% (inactive).

On to `CN(Cc1ccc(C(C)(C)C)cc1)Cc1cccc2ccccc12`, for which the growth inhibition was 37.7% (inactive).

For `CN(C)[C@@H]1C(=O)C(C(N)=O)=C(O)[C@@]2(O)C(=O)C3=C(O)c4c(O)c(NC(=O)CN5CCCC5)cc(F)c4C[C@H]3C[C@@H]12`, the growth inhibition is 0% (inactive).

For `CC[C@@]1(O)C(=O)OCc2c1cc1n(c2=O)Cc2cc3c([N+](=O)[O-])cccc3nc2-1`, the growth inhibition was 22.2% (inactive).

Consider `CC(=O)N1CCN(c2ccc(OCC3COC(Cn4ccnc4)(c4ccc(Cl)cc4Cl)O3)cc2)CC1` (stereo not drawn), for which the growth inhibition is 83.2% (active).

On to `COC(=O)Nc1nc2cc(Sc3ccccc3)ccc2[nH]1`, for which the growth inhibition was 0.273% (inactive).

Regarding `C=C[C@]1(C)C[C@@H](OC(=O)CS[C@@H]2C[C@H]3CC[C@@H](C2)N3C)[C@]2(C)[C@H](C)CC[C@]3(CCC(=O)[C@H]32)[C@@H](C)[C@@H]1O`, the growth inhibition is 35.7% (inactive).

Take `O=C(Nc1ccc(Cl)c(C(F)(F)F)c1)C(CCCl)C(=O)Nc1ccc(Cl)c(C(F)(F)F)c1`: the growth inhibition was 0% (inactive).

With `N=C(N)NCCCCC(=O)Nc1cc(C(F)(F)F)cc(NC(=O)c2cc(C(=O)Nc3cc(C(F)(F)F)cc(NC(=O)CCCCNC(=N)N)c3O[C@@H]3CCNC3)ncn2)c1O[C@@H]1CCNC1`, the growth inhibition was 37.1% (inactive).

With `COc1cccc(N2CCN(C3=Nc4c(F)cccc4[C@H](CC(=O)O)N3c3cc(C(F)(F)F)ccc3OC)CC2)c1`, the growth inhibition was 9.61% (inactive).

For the compound `O=C1[C@H](CC[C@H](O)c2ccc(F)cc2)[C@@H](c2ccc(O)cc2)N1c1ccc(F)cc1`, the growth inhibition was 13.9% (inactive).

As for `CC1(C)Cc2c(C#N)c(SCCc3ccccc3)nc(N3CCOCC3)c2CO1`, the growth inhibition is 27.9% (inactive).

In the case of `O=C(O)CSc1cc(NS(=O)(=O)c2cccc3cccnc23)c2ccccc2c1O`, the growth inhibition is 20.8% (inactive).

With `Oc1c(C(Nc2nc3ccccc3s2)c2ccc(OC(F)F)cc2)ccc2cccnc12` (stereo not drawn), the growth inhibition was 12% (inactive).

In the case of `O=c1oc2ccc(Br)cc2cc1CSc1ncc[nH]1`, the growth inhibition is 18.7% (inactive).

On to `NC1C2CC3CC(C2)CC1C3` (stereo not drawn), for which the growth inhibition was 23.6% (inactive).

Take `Cn1cc(NC(=O)c2cc(NC(=O)c3ccc(/C=C/c4cnc5ccccc5c4)cc3)cn2C)cc1C(=O)NCCN1CCOCC1`: the growth inhibition is 0% (inactive).

On to `COC(=O)Nc1nc2cc([S+]([O-])c3ccccc3)ccc2[nH]1` (stereo not drawn), for which the growth inhibition is 0.624% (inactive).

Consider `O=C(Nc1ncc(Cc2cccc3ccccc23)s1)C1CCCCC1`, for which the growth inhibition is 4.7% (inactive).

As to `CCCCc1ccc(-c2nc(C)c(C(=O)OC)s2)cc1`, the growth inhibition is 12.4% (inactive).

With `CCc1nc2ccc(Cl)cn2c1C(=O)NCc1ccc(N2CCC(c3ccc(OC(F)(F)F)cc3)CC2)cc1`, the growth inhibition is 21.8% (inactive).

Consider `Nc1nnc(-c2ccc(Cl)cc2)s1`, for which the growth inhibition was 6.96% (inactive).

In the case of `COc1cc(Cc2cnc(N)nc2N)c2c(c1OC)OC(C1CC1)C=C2` (stereo not drawn), the growth inhibition was 2.07% (inactive).

As to `COc1c(F)c(F)cc2c(=O)c(C(=O)O)cn(C3CC3)c12`, the growth inhibition is 43.8% (inactive).

As for `CC1(C)CC(NC(=O)C(=O)Nc2ccc(Cl)cc2)CC(C)(C)N1`, the growth inhibition is 8.43% (inactive).

Consider `Cc1nc2ccc(Cl)cc2c(-c2ccccc2)c1CC(=O)O`, for which the growth inhibition was 14.2% (inactive).

`Oc1cccc(C(Nc2nccs2)c2ccc3cccnc3c2O)c1` (stereo not drawn): the growth inhibition is 5.56% (inactive).
